Measurements from PubChem BioAssay AID1159606 (Sanford-Burnham Center for Chemical Genomics, 2016).
About 7,300 (2%) of roughly 360,000 compounds were called active. Only a selection was taken, and actives are over-represented in it overall. Values without a mark were called inactive. Cut-off read from the data, not from the text of the source: active = inhibition above about 50%; inactive = the rest.

Assay: inhibitors of TWEAK-Fn14 signaling, primary screen, luciferase reporter cells, uHTS (AID 1159606)
Conditions: TWEAK-stimulated Fn14 reporter cells, luciferase luminescence, 8 h; at 10 µM; hits give high values

Q: For `COc1ccc(C(=O)n2nc(C)c(Br)c2C)cc1OC`, which inhibition is on record?
A: -7.65%

Q: For `O=C(CNC(=O)c1cccnc1)N/N=C/c1cc(Br)c(O)c(Br)c1`, which inhibition is on record?
A: -15.2%

Q: With `COc1ccc(-n2ncc3c(SCC(=O)NNC(C)=O)ncnc32)cc1` as the molecule, how does the inhibition read?
A: 14.6%

Q: Which inhibition does the source give for `COc1ccc(/C=C2/SC(=O)N(CCCCCC(=O)Nc3ccccc3C(=O)O)C2=S)cc1` here?
A: 40.8%

Q: For `Cc1ccc(CNC(=O)c2cccc3c2C(=O)c2ccc(N4CCC(C)CC4)cc2S3(=O)=O)cc1`, which inhibition is on record?
A: 21%

Q: With `Cc1nc(N2CCN(c3ccccn3)CC2)c2c(C)c(C(=O)Nc3ccc(F)cc3)sc2n1` as the molecule, how does the inhibition read?
A: 18.8%

Q: Which inhibition does the source give for `Cc1ccc(N(Cc2cc(=O)[nH]c3ccccc23)C(=O)CCl)cc1` here?
A: 52.1% (active)

Q: Which inhibition does the source give for `Cc1ccc(-c2nc3c(Cl)cc(C(F)(F)F)cn3c2Cc2cccc(Cl)c2)cc1` here?
A: 25.6%

Q: Which inhibition does the source give for `O=C(c1ccccc1)N1CCN(c2cc(-c3ccccc3)nc3cc(-c4cccc(Cl)c4)nn23)CC1` here?
A: 50.7% (active)

Q: With `COC(=O)CNC(=O)c1ccc2c(c1)S(=O)(=O)c1ccccc1C2=O` as the molecule, how does the inhibition read?
A: 65.4% (active)

Q: Which inhibition does the source give for `O=C(NC1=CC(=O)c2ccccc2C1=O)c1ccccc1` here?
A: 67.5% (active)

Q: Which inhibition does the source give for `COc1ccc(C2(C)ON(c3ccccc3C(F)(F)F)C2=O)cc1` (configuration not stated) here?
A: -8.35%

Q: With `OCCc1ccc(NCCc2ccco2)cc1` as the molecule, how does the inhibition read?
A: -21.3%

Q: For `Cc1cc(=O)oc(C)c1C(=O)Nc1cnc2ccccc2c1`, which inhibition is on record?
A: 1.75%

Q: Which inhibition does the source give for `Cc1nn(-c2ccccc2)c(C)c1NC(=O)CCl` here?
A: 6.77%

Q: Which inhibition does the source give for `O=C(N/N=C/c1cc(Br)c(O)c([N+](=O)[O-])c1)C(O)(c1ccccc1)c1ccccc1` here?
A: -0.77%

Q: For `CCN(C(=O)CSc1nnc2ccccn12)C1CCS(=O)(=O)C1` (configuration not stated), which inhibition is on record?
A: 7.23%

Q: With `Cc1ccc(F)cc1S(=O)(=O)Nc1cccc(C(=O)N2CCCC(C(N)=O)C2)c1` (configuration not stated) as the molecule, how does the inhibition read?
A: -7.05%

Q: Which inhibition does the source give for `CCOc1ccccc1/C=N/Nc1nc2ccccc2o1` here?
A: 15.2%

Q: Which inhibition does the source give for `COc1ccc(C(=NN)c2ccc(OC)cc2)cc1` here?
A: -20.6%

Q: With `O=C(Nc1ccc2ccccc2c1)Nc1ccc2snnc2c1` as the molecule, how does the inhibition read?
A: 74.8% (active)

Q: With `O=S1(=O)CCOC[C@H](CC2CCCCC2)N1Cc1ccc(F)cc1` as the molecule, how does the inhibition read?
A: 3.84%

Q: For `Cc1cc2oc(C(=O)Nc3c(C)n(C)n(-c4ccccc4)c3=O)c(C)c2cc1Cl`, which inhibition is on record?
A: 4.85%

Q: Which inhibition does the source give for `FC(F)(F)c1cc(C(F)(F)F)c2ccc(N3CCN(c4ccccc4)CC3)nc2n1` here?
A: -12.2%

Q: For `C/C(CC1CC(C)(C)OC1=O)=N/Nc1nc(-c2ccccc2)cs1` (configuration not stated), which inhibition is on record?
A: -29.9%

Q: Which inhibition does the source give for `c1ccc(Cc2c(-c3ccco3)nc3c4ccccc4ccn23)cc1` here?
A: 57.8% (active)

Q: With `N#Cc1ccsc1NC(=O)CN1CCCCC1` as the molecule, how does the inhibition read?
A: -0.37%

Q: Which inhibition does the source give for `O=C(COC(=O)C1CCCO1)Nc1nc(-c2ccc(F)cc2)cs1` (configuration not stated) here?
A: -21.9%

Q: For `O=C(NCC(=O)N1CCN(c2ccccc2F)CC1)c1cccs1`, which inhibition is on record?
A: -8.04%

Q: Which inhibition does the source give for `CCN1C(=O)N[C@@H](c2ccccc2)[C@H](C(C)=O)[C@H]1C` here?
A: -0.1%

Q: Which inhibition does the source give for `Cn1c(=O)c2c(nc(SCCNS(=O)(=O)c3ccccc3)n2C)n(C)c1=O` here?
A: 3.41%

Q: For `CC(=O)c1ccc(S(=O)(=O)N(C)CCCC(=O)N(C)Cc2ccccc2F)cc1`, which inhibition is on record?
A: 13.5%

Q: Which inhibition does the source give for `CC(C)Oc1ccc(/C=C(\NC(=O)/C=C/c2ccco2)C(=O)NCCc2nc3ccccc3[nH]2)cc1` here?
A: 13.7%

Q: Which inhibition does the source give for `CCN(CC)c1ncnc2c1ncn2[C@H]1CN(Cc2cccs2)C[C@@H](CO)O1` here?
A: -23.3%

Q: With `Cc1ccc(NC(=O)CSc2nn3c(=O)c(C)nnc3s2)cc1Cl` as the molecule, how does the inhibition read?
A: 8.21%

Q: Which inhibition does the source give for `CNC(=O)c1sc(Nc2ccc(OCc3ccccc3)cc2)nc1C` here?
A: 32.3%

Q: For `CC(C)CN(C(=O)CSc1ncnc2sccc12)C1CCS(=O)(=O)C1` (configuration not stated), which inhibition is on record?
A: 4.56%

Q: With `COc1ccc(OC)c(C(=O)c2coc3ccc(OC)cc23)c1` as the molecule, how does the inhibition read?
A: 67.6% (active)

Q: For `CCOC(=O)c1cc(-c2sc(NC(=O)c3ccccc3)nc2C)n(CCO)n1`, which inhibition is on record?
A: -0.09%

Q: Which inhibition does the source give for `Nc1ccccc1-c1nc2ccncc2[nH]1` here?
A: -11.5%

Q: Which inhibition does the source give for `CCc1ccccc1OCC(=O)Nc1nnc(C2CC2)s1` here?
A: -23.1%

Q: For `CCCc1cc(=O)oc2c(C)c(OC(C)C(=O)NCC(O)c3ccccc3)ccc12` (configuration not stated), which inhibition is on record?
A: -28.2%

Q: For `Cc1cc(Cl)ccc1NNC(=O)c1snnc1C`, which inhibition is on record?
A: 78.6% (active)

Q: With `COC(=O)c1ccc(Nc2ncnc3sccc23)cc1` as the molecule, how does the inhibition read?
A: -10.3%

Q: Which inhibition does the source give for `CC1CCCC(C)N1C(=O)COC(=O)c1ccccc1C(=O)c1ccccc1` (configuration not stated) here?
A: 3.29%

Q: For `CC1(C)OC(=O)C2=C(C[C@@H](C3CC3)O[C@H]2CCc2cccc(Cl)c2)O1`, which inhibition is on record?
A: -0.44%

Q: Which inhibition does the source give for `CCOC(=O)c1c(C)[nH]c2c1-c1ccccc1C(=O)C2=O` here?
A: 101% (active)

Q: With `O=C(OCc1ccccc1F)c1ccc2c(c1)OCCO2` as the molecule, how does the inhibition read?
A: -12.5%

Q: Which inhibition does the source give for `CCOC(=O)c1cc(NC(=O)SCC(=O)O)c(C)nc1C` here?
A: -2.03%

Q: With `CCN(CC)P(=O)(/C(Cl)=C\Nc1c(C)n(C)n(-c2ccccc2)c1=O)N(CC)CC` as the molecule, how does the inhibition read?
A: -1.25%

Q: With `Cc1cc(-c2nnc(SCC(=O)Nc3ccc(F)cc3)n2N)n[nH]1` as the molecule, how does the inhibition read?
A: 1.35%

Q: Which inhibition does the source give for `O=C1NC[C@H](Cc2ccc(O)cc2)N(C[C@H]2CCCN2C[C@H](Cc2ccccc2)N2C[C@H](Cc3ccccc3)N(CCc3ccccc3)C(=O)C2=O)C1=O` here?
A: -7.56%

Q: Which inhibition does the source give for `CCCCCCc1cc2cc(-c3nnc(-c4ccccc4)o3)c(=O)oc2cc1O` here?
A: 69.9% (active)

Q: For `CN(C)C(=O)c1cccc(-c2cnc3sc(NCc4ccc5c(c4)OCO5)nn23)c1`, which inhibition is on record?
A: 81.9% (active)

Q: With `C=CC1=C(C(=O)O)N2C(=O)[C@@H](NC(=O)/C(=N\OCC(=O)O)c3csc(N)n3)[C@H]2SC1` as the molecule, how does the inhibition read?
A: 14.2%

Q: With `CCOC(=O)c1c(NC(=O)CSc2nccc(=O)[nH]2)sc(C)c1C` as the molecule, how does the inhibition read?
A: -3.68%

Q: Which inhibition does the source give for `Cc1ccc(Cn2cc(CN3CC(N4CCN(C)CC4)CS3(=O)=O)nn2)cc1` (configuration not stated) here?
A: -2.98%

Q: For `COC(=O)[C@@]1(Cc2ccc(F)cc2)[C@H]2c3cc(C(=O)N4CCCC4)n(Cc4ccc(OC(F)(F)F)cc4)c3C[C@H]2CN1C(=O)c1ccccc1`, which inhibition is on record?
A: 18.4%

Q: With `Fc1ccc2nc(-c3ccccc3)nc(SCc3nnc(-c4ccccc4)o3)c2c1` as the molecule, how does the inhibition read?
A: 1.42%

Q: With `S=C(Nc1ccccc1)Nc1ccc2ccccc2c1` as the molecule, how does the inhibition read?
A: 0.33%

Q: With `O=C(CNc1ccccc1N1CCCC1=O)Nc1cc(Cl)ccc1-n1cncn1` as the molecule, how does the inhibition read?
A: 2.85%

Q: Which inhibition does the source give for `CC1(C(=O)NS(=O)(=O)c2ccccc2)CCN1C(=O)C/C=C/c1ccccc1` (configuration not stated) here?
A: -7.09%

Q: Which inhibition does the source give for `Cc1nc2nc3c(cn2n1)C(=O)CC(c1ccccc1)C3` (configuration not stated) here?
A: 8.49%

Q: With `Oc1c(Cl)cc(Cl)c(Cl)c1Cc1c(O)c(Cl)cc(Cl)c1Cl` as the molecule, how does the inhibition read?
A: 64% (active)

Q: Which inhibition does the source give for `Cc1ccc(NC(=O)Nc2nnc(-c3ccncc3)s2)cc1` here?
A: 54.9% (active)

Q: Which inhibition does the source give for `COc1ccc(C2NC(=S)NC3=C2CCc2ccccc23)cc1OC` (configuration not stated) here?
A: 9.33%

Q: For `COc1ccc(CNC(=O)COC(=O)CCS(=O)(=O)c2ccc(C)cc2)cc1OC`, which inhibition is on record?
A: -0.44%

Q: With `CC(=O)N1CCCc2cc(S(=O)(=O)CCC(=O)N3CCN(c4ccccc4)CC3)ccc21` as the molecule, how does the inhibition read?
A: -26.2%

Q: Which inhibition does the source give for `CCNc1nc(N)nc(-c2cc(Cl)ccc2OC)n1` here?
A: -2.01%

Q: Which inhibition does the source give for `Oc1c(Br)cccc1/C=N/Nc1c(F)c(F)c(F)c(F)c1F` here?
A: 71.5% (active)

Q: Which inhibition does the source give for `COC(=O)Cc1[nH]n(-c2nc3ccccc3s2)c(=O)c1C(C)=Nc1ccc(OC)cc1` here?
A: 101% (active)

Q: With `CCOC(=O)Cc1csc(NC(=O)CN(C)S(=O)(=O)c2ccc3c(c2)CCC(=O)N3)n1` as the molecule, how does the inhibition read?
A: 1.66%

Q: Which inhibition does the source give for `O=C(Nc1ccccc1Cl)O/N=C(/c1ccccc1)c1ccccn1` here?
A: 60.2% (active)

Q: Which inhibition does the source give for `O=C(NC1CCCC1)C1c2ccccc2OCC(=O)N1Cc1ccccc1` (configuration not stated) here?
A: 2.4%

Q: For `Cn1c(-c2ccc(C(F)(F)F)cc2)cc2onc(-c3ccccc3)c2c1=O`, which inhibition is on record?
A: 51.4% (active)

Q: With `C=CCOc1cccc(CNn2cn[nH]c2=S)c1` as the molecule, how does the inhibition read?
A: 22.9%

Q: Which inhibition does the source give for `CNC(=O)c1c(NC(NC(=O)c2ccco2)C(=O)c2ccc(Cl)cc2)sc2c1CCCC2` (configuration not stated) here?
A: -9.64%

Q: For `Cc1ccc(NNC(=O)C2CCC2)cc1C`, which inhibition is on record?
A: -5.21%

Q: Which inhibition does the source give for `COc1ccc(-n2ncc3c(N4CCCc5ccccc54)ncnc32)cc1` here?
A: 58.1% (active)

Q: Which inhibition does the source give for `CC1(C(=O)NS(=O)(=O)c2ccc3ccccc3c2)CCN1C(=O)C1(c2ccc(Cl)cc2)CCC1` (configuration not stated) here?
A: 17.7%

Q: With `COc1ccc(NC(C(=O)Nc2cccc(C(C)=O)c2)c2ccccc2)cc1` (configuration not stated) as the molecule, how does the inhibition read?
A: -31.7%

Q: With `CCCNC(=O)C1(C)CCN(C(=O)c2ccc(F)cc2Cl)C1` (configuration not stated) as the molecule, how does the inhibition read?
A: 2.61%

Q: Which inhibition does the source give for `CCOc1ccc(C(=O)NC(=S)Nc2ccc(NC(=O)C(C)C)cc2)cc1[N+](=O)[O-]` here?
A: 3.3%

Q: Which inhibition does the source give for `COc1cc(-c2n[nH]c(=S)n2Cc2ccccc2)cc(OC)c1OC` here?
A: -2.96%

Q: Which inhibition does the source give for `Cn1nccc1C(=O)NC1CCCc2c1cnn2-c1ccc(F)cc1F` (configuration not stated) here?
A: 18.5%

Q: With `CCc1oc(-c2ccc(OC)cc2)c(C(=O)OCCCCCO)c1C(C)OCCO` (configuration not stated) as the molecule, how does the inhibition read?
A: -8.4%

Q: With `COC(=O)[C@]12CCCCC=C1N(Cc1ccc(Cl)cc1Cl)C(=O)[C@H](CC(=O)NCc1cccc3ccccc13)C2` as the molecule, how does the inhibition read?
A: 5.94%

Q: For `Cc1nnc(NC(=O)CSc2nccn2-c2cccc(C)c2C)s1`, which inhibition is on record?
A: 12.7%

Q: With `CC(=O)c1ccc(N2Cc3ccccc3C2)cc1` as the molecule, how does the inhibition read?
A: 50.8% (active)

Q: Which inhibition does the source give for `COc1ccc2c(c1)CCC/C2=N\OC(=O)c1ccccc1F` here?
A: 36.7%

Q: For `Cc1cc2nc(-c3ccc(NC(=O)c4cccnc4)cc3)oc2cc1C`, which inhibition is on record?
A: 52.2% (active)

Q: For `CC(=O)N1CCSc2ccc(S(=O)(=O)N3CCC(C)CC3)cc21`, which inhibition is on record?
A: 10.4%
